Assay results as given in PubChem BioAssay AID489042 (NMMLSC, 2010).
The source made the active and inactive calls. Cut-off read from the data, not from the text of the source: active = inhibition score above about 11; inactive = the rest.

test: yeast proliferation inhibition, dose response, BY4741, OD595, 24 h (AID 489042); conditions: S. cerevisiae BY4741 growth, hits give high values

| SMILES | inhibition score |
| --- | --- |
| CC(C)CSc1nnc2c3ccccc3n(C)c2n1 | 0 (inactive) |
| CC(=O)Nc1ccc2nc3ccccc3nc2c1 | 0 (inactive) |
| CC(C)(C)Nc1ncnc2c1cnn2-c1ccccc1 | 10 (inactive) |
| COc1ccc2cc(C3CC(c4ccco4)=NN3S(=O)(=O)c3ccccc3)c(Cl)nc2c1 (stereo unspecified) | 0 (inactive) |
| N#CCc1nn(-c2ccccc2)c2ncnc(N)c12 | 0 (inactive) |
| O=C(/C=C/c1cccs1)NC(=S)NNC(=O)Cc1cccs1 | 21 (active) |
| COc1ccc2nc3ccccc3[n+]([O-])c2c1 | 0 (inactive) |
| COc1ccc2c(c1)c1nnc(SC)nc1n2C | 21 (active) |
| COc1ccc2nc3cccc(OC)c3nc2c1 | 10 (inactive) |
| Cc1cc(C)cc(NC(=O)CN2CCN(c3ccccn3)CC2)c1 | 0 (inactive) |
| [O-][n+]1c2ccccc2[n+]([O-])c2cc(O)ccc21 | 10 (inactive) |
| O=C(O)c1cnc2ccccc2n1 | 0 (inactive) |
| CC(C)OC(=O)c1ccc2nc3ccccc3nc2c1 | 10 (inactive) |
| CN(C)CCNc1ncnc2c1cnn2-c1ccc(Cl)cc1 | 0 (inactive) |
| CCN(CC)C(=O)CSc1nnc(-c2cccc(OC)c2)o1 | 0 (inactive) |
| C/C(=N\Nc1ncnc2sc(C)c(C)c12)c1ccccn1 | 21 (active) |
| c1ccc2[nH]c3cc4ncnc4cc3nc2c1 | 0 (inactive) |
| COc1ccc2c3c(cccc13)N(C)N=C2C | 10 (inactive) |
| CCN(CC)c1ccc2nc3ccc(N)cc3[n+](-c3ccccc3)c2c1 | 0 (inactive) |
| COc1ccc2nc3ccccc3nc2c1N | 10 (inactive) |
| C[C@@]12C(=O)OC(=O)[C@]1(C)C1CCC2O1 | 21 (active) |
